In PubChem BioAssay (EPA / NIEHS):
Results filed as inconclusive are left out. Calls of active or inactive are those of the source. The calls were made as follows, unless noted: active = hit-call score of the fitted dose curve at least 0.9, where 1 is the maximum; inactive = score below 0.9.

What was measured:
[1] = APR_HepG2_CellCycleArrest_1hr: Apredica 1-hour HepG2 Assay for Cell Cycle Arrest (AID 2282666); conditions: high-content imaging, actives raise or lower the signal
How it was run: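 Cell cycle arrest scored from nuclear DNA content (Hoechst 33342) using high-content imaging of fixed HepG2 cells after 1 h treatment across 0.39–200 uM, in duplicate. Gain or loss fitted relative to 0.5% DMSO.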

[2] = ACEA_ER_80hr: ACEA Biosciences xCELLigence Real-Time Cell Analysis on Estrogen Receptor Agonism for Proliferation (AID 2282667; active = hit-call score of the fitted dose curve at least 0.9, where 1 is the maximum); conditions: T47D proliferation, impedance (xCELLigence), 80 h
How it was run: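 Real-time electrical impedance tracked growth of the human breast line T47D, with the 80 h post-dosing value used. Dosing spanned eight 1:4 steps down from a 100 uM final top concentration, run in duplicate.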

[3] = APR_HepG2_CellLoss_1hr: Apredica 1-hour HepG2 Assay for Cell Loss (AID 2282668); conditions: high-content imaging;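 also: curves fitted both ways against DMSO so gain or loss of cells counts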
How it was run: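 Cell number comes from high-content imaging of Hoechst-labelled nuclei in fixed HepG2 cells. Cells were exposed for 1 h to ten concentrations from 0.39 to 200 uM in 0.5% DMSO. Gain or loss was fitted against DMSO controls.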

[4] = APR_HepG2_MicrotubuleCSK_1hr: Apredica 1-hour HepG2 Assay for Microtubule CSK Stabilty (AID 2282669); conditions: HepG2 microtubule cytoskeleton imaging, actives raise or lower the signal
How it was run: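 Alpha-tubulin immunofluorescence, imaged by automated high-content microscopy with Hoechst nuclear segmentation, measured cytoskeletal change after 1 h dosing of HepG2 at 0.39–200 uM in 0.5% DMSO. Activity fitted in both directions relative to DMSO.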

[5] = APR_HepG2_P-H2AX_1hr: Apredica 1-hour HepG2 Assay for H2AX Phosphorylation (AID 2282673); conditions: high-content imaging, actives raise or lower the signal
How it was run: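 Phospho-H2A.x immunofluorescence (1:200, FITC secondary) plus Hoechst nuclear stain, quantified by high-content imaging in HepG2 after 1 hr compound exposure. Ten concentrations, 0.39 to 200 uM, in duplicate with 0.5% DMSO; fit both directions against DMSO.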

[6] = APR_HepG2_MitoMass_1hr: Apredica 1-hour HepG2 Assay for Mitochondrial Mass (AID 2282674); conditions: high-content imaging, actives raise or lower the signal
How it was run: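 Mitochondrial mass is taken from MitoTracker Red CMXRos (250 nM, 30 min, pre-fixation) fluorescence imaged at 20x in HepG2 cells. Exposure lasted 1 hr across ten concentrations, 0.39 to 200 uM, 0.5% DMSO; DMSO baseline, bidirectional fitting.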

[7] = APR_HepG2_MitoMembPot_1hr: Apredica 1-hour HepG2 Assay for Mitochondrial Membrane Potential (AID 2282675); conditions: imaging, actives raise or lower the signal
How it was run: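 Mitochondrial membrane potential read as MitoTracker Red CMXRos intensity by automated imaging of fixed HepG2 cells. Dye at 250 nM for 30 min pre-fixation; compounds 0.39 to 200 uM for 1 hour, duplicate wells, 0.5% DMSO.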

[8] = APR_HepG2_CellCycleArrest_24hr: Apredica 24-hour HepG2 Assay for Cell Cycle Arrest (AID 2282905); conditions: imaging, actives raise or lower the signal;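 also: cell cycle arrest scored as ratio of 2N to 4N nuclear DNA content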
How it was run: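 Readout: Hoechst 33342 nuclear DNA content by high-content fluorescent imaging, six images/well, 20x. Human HepG2 liver cells, 24 hr compound exposure, 0.39–200 uM, final DMSO 0.5% v/v. Gain or loss fitted relative to DMSO baseline.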

[9] = APR_HepG2_NuclearSize_24hr: Apredica 24-hour HepG2 Assay for Nuclear Size (AID 2282907); conditions: high-content imaging, actives raise or lower the signal
How it was run: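 Read-out: nuclear diameter from Hoechst 33342 (2 ug/mL) imaging of fixed HepG2 cells, 20x, six fields/well. Compounds ran at 0.39–200 uM for 24 hr, 0.5% DMSO final. Gain or loss was fitted bidirectionally relative to the DMSO baseline.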

[10] = APR_HepG2_CellLoss_24hr: Apredica 24-hour HepG2 Assay for Cell Loss (AID 2282908); conditions: high-content imaging;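 as to AC50: fit in both directions so a hit may be cell loss or gain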
How it was run: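 Read-out: Hoechst 33342-stained nuclei counted by automated fluorescence imaging after formaldehyde fixation and Triton permeabilization. Ten concentrations, 0.39 to 200 uM, duplicate wells, 0.5% DMSO final. Gain or loss of signal fitted relative to DMSO baseline.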

[11] = APR_HepG2_MitoticArrest_24hr: Apredica 24-hour HepG2 Assay for Mitotic Arrest (AID 2282910); conditions: high-content imaging, actives raise or lower the signal
How it was run: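 HepG2, 24 hr dosing, 0.39–200 uM, 0.5% DMSO final. Formaldehyde-fixed, Triton-permeabilised, anti-phospho-histone H3 plus Hoechst. ArrayScan imaging at 20x; bidirectional fit vs DMSO baseline.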

[12] = APR_HepG2_MitoMembPot_24hr: Apredica 24-hour HepG2 Assay for Mitochondrial Membrane Potential (AID 2282911); conditions: imaging, actives raise or lower the signal
How it was run: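 Cells are dosed for 24 hr across 0.39 to 200 uM with solvent held at 0.5% DMSO. They are then stained with 250 nM MitoTracker Red CMXRos for 30 min, fixed in 3.7% formaldehyde and imaged.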

[13] = APR_HepG2_MitoMass_24hr: Apredica 24-hour HepG2 Assay for Mitochondrial Mass (AID 2282912); conditions: high-content imaging, actives raise or lower the signal
How it was run: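 HepG2, 24 hr dosing, 10 concentrations 0.39–200 uM in duplicate, DMSO 0.5% final. MitoTracker Red CMXRos 250 nM, 30 min pre-fix; 3.7% formaldehyde fix. Imaging-based fluorescence intensity; gain/loss fit vs DMSO baseline.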

[14] = APR_HepG2_CellCycleArrest_72hr: Apredica 72-hour HepG2 Assay for Cell Cycle Arrest (AID 2282914); conditions: high-content imaging, actives raise or lower the signal
How it was run: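 Read-out is Hoechst-stained nuclear DNA content measured by automated fluorescence imaging (20x, six images per well), fitted in both directions relative to DMSO. Human HepG2 liver cells received 0.39–200 uM compound for 72 hr at 0.5% v/v DMSO.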

[15] = APR_HepG2_NuclearSize_1hr: Apredica 1-hour HepG2 Assay for Nuclear Size (AID 2282670); conditions: high-content imaging, actives raise or lower the signal
How it was run: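 Nuclear size measured by high-content imaging of Hoechst 33342 nuclear stain after formaldehyde fixation; human HepG2 line exposed 1 hr to compounds at 0.39–200 uM in 0.5% DMSO, with bidirectional curve fitting relative to DMSO.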

[16] = APR_HepG2_p53Act_1hr: Apredica 1-hour HepG2 Assay for p53 Activation (AID 2282671); conditions: high-content imaging, actives raise or lower the signal
How it was run: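 After 1 h exposure (0.39–200 uM, 0.5% DMSO final, duplicates), fixed HepG2 cells were labelled with anti-p53 antibody plus Hoechst nuclear stain. Fluorescence quantified by automated 20x imaging; changes fitted in both directions against DMSO.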

[17] = APR_HepG2_MitoticArrest_1hr: Apredica 1-hour HepG2 Assay for Mitotic Arrest (AID 2282672); conditions: high-content imaging, actives raise or lower the signal
How it was run: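 Ten-point concentration series (0.39 to 200 uM, duplicates, 0.5% v/v DMSO) applied to human HepG2 liver cells for 1 hr. High-content imaging of phospho-histone H3 and Hoechst-stained nuclei after fixation and permeabilization; DMSO-normalised bidirectional fit.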

[18] = APR_HepG2_p53Act_24hr: Apredica 24-hour HepG2 Assay for p53 Activation (AID 2282913); conditions: high-content imaging, actives raise or lower the signal;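 also: p53 protein immunofluorescence averaged per cell in HepG2 with Hoechst nuclei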
How it was run: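 Human HepG2 liver cells; 24 hr cpd treatment, 0.39–200 uM, 0.5% DMSO final. Fixed in 3.7% formaldehyde, permeabilized with 0.5% Triton X-100, stained with anti-p53/Cy5 plus Hoechst 33342. Six images per well at 20x; gain or loss vs DMSO.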

[19] = APR_HepG2_MicrotubuleCSK_24hr: Apredica 24-hour HepG2 Assay for Microtubule CSK Stabilty (AID 2282909); conditions: HepG2 microtubule cytoskeleton imaging, actives raise or lower the signal
How it was run: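 Read-out: alpha-tubulin immunofluorescence intensity by automated high-content imaging of fixed HepG2 cells after 24 h compound treatment. Ten concentrations, 0.39 to 200 uM, in duplicate; DMSO 0.5% v/v. Taxol positive control; DMSO-normalized bidirectional curve fitting.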

[20] = APR_HepG2_StressKinase_1hr: Apredica 1-hour HepG2 Assay for Stress Kinase (AID 2282906); conditions: HepG2 stress kinase (phospho-c-Jun) imaging, actives raise or lower the signal
How it was run: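 High-content imaging of phospho-c-Jun immunostaining (with Hoechst nuclear identification) after a 1 h exposure of HepG2 cells to 10 concentrations from 0.39 to 200 uM, final DMSO 0.5%. Fitted bidirectionally against DMSO.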

Measured: AC50

CC(C)=CC1C(C(=O)OCc2coc(Cc3ccccc3)c2)C1(C)C (stereo unspecified)
active: [7] 98.4 µM | [8] 62.5 µM | [12] 100 µM | [14] 31.7 µM
not listed: [15] | [16] | [17] | [18] | [19] | [20]
inactive: all other assays above

COCC(C)N(C(=O)CCl)c1c(C)csc1C (stereo unspecified)
active: [8] 109 µM | [10] 115 µM | [18] 92.6 µM
not listed: [9] | [19] | [20]
inactive: all other assays above

Clc1cccc(C(Cl)(Cl)Cl)n1
not listed: [9] | [19] | [20]
inactive: all other assays above

Cc1c(COC(=O)[C@@H]2[C@H](/C=C(\Cl)C(F)(F)F)C2(C)C)cccc1-c1ccccc1
not listed: [15] | [17] | [20]
inactive: all other assays above

CC1(C)CCC(=Cc2ccc(Cl)cc2)C1(O)Cn1cncn1 (stereo unspecified)
active: [8] 117 µM
not listed: [4] | [7]
inactive: all other assays above

COC(=O)c1c(C(F)F)nc(C(F)(F)F)c(C2=NCCS2)c1CC(C)C
not listed: [7] | [9] | [17] | [19] | [20]
inactive: all other assays above

CCOC(=O)C(C)OC(=O)c1cc(Oc2ccc(C(F)(F)F)cc2Cl)ccc1[N+](=O)[O-] (stereo unspecified)
not listed: [9] | [17] | [19] | [20]
inactive: all other assays above

CCN(CC)C(=O)C(C)Oc1cccc2ccccc12 (stereo unspecified)
active: [14] 106 µM
not listed: [15] | [17] | [19]
inactive: all other assays above
